Assay results as given in the OligoGym collection.
Note: reference of the scale not given here.

What follows are sequences tested against SMYD3 (assay: pooled miR-30 sensor sort-seq; sequence = guide strand). Conditions: shRNA.
For TTCTTCTAAAAGTAGAATCAAA, the sensor-assay potency score (higher = more potent) was -1.27. In the case of TTGAACTTCCTTCCATACTTGC, the sensor-assay potency score (higher = more potent) is reported as -0.357. For TAATATTTGACTCCAGATCATA, the sensor-assay potency score (higher = more potent) was -1.27. For TAGCATATCAGCATCCTTGTCC, the sensor-assay potency score (higher = more potent) was 0.139. In the case of TTTGTTAATATTTGACTCCAGA, the sensor-assay potency score (higher = more potent) is reported as -0.278. TAGCACTACAGTATTTGGCGAC was tested, and the sensor-assay potency score (higher = more potent) was 0.0593. For TTTTCTGACACTTAGCACTACA, the sensor-assay potency score (higher = more potent) was -0.327. Work on TTTTTCTGACACTTAGCACTAC yielded a sensor-assay potency score (higher = more potent) of -0.019. TAGGCCAACACCAACTTCCTGC showed a sensor-assay potency score (higher = more potent) of 0.026. Sequence TTTACCTACACAAACACGGAAC has a sensor-assay potency score (higher = more potent) of -0.662. TTGAACACAATCGAACAGTTGG gave a sensor-assay potency score (higher = more potent) of 0.615.

The sequences below were run against SNAP23 in the same assay as above. Conditions: shRNA.
TTGTTCCTTTTGTTCATCCAGC gave a sensor-assay potency score (higher = more potent) of -0.861. TTGGTGTCAGCCTTGTCTGTGA was tested, and the sensor-assay potency score (higher = more potent) was 0.24. With TTCTTTGTTCTATTACATGGGC the sensor-assay potency score (higher = more potent) was -0.51. In the case of TTAGTTATGCTATTACATGGGC, the sensor-assay potency score (higher = more potent) is reported as -0.215. With TTGGTTGCTGAAGCTGACCATT the sensor-assay potency score (higher = more potent) was -0.861. For TTAGATACTACATTGCAAGGTG, the sensor-assay potency score (higher = more potent) was 0.78. Work on TAATCTGGTGAGCTCTCTGTTG yielded a sensor-assay potency score (higher = more potent) of -0.844. TATAACTGCAACTTAAATCAAA gave a sensor-assay potency score (higher = more potent) of -0.858. TTGAGTCAGGTTCTCTTCCATT showed a sensor-assay potency score (higher = more potent) of -1.05. For TAATGTATCCACCACTGGCTGC, the sensor-assay potency score (higher = more potent) was -0.654. Work on TTTTACTGAGGTAACAACCTCT yielded a sensor-assay potency score (higher = more potent) of 0.719. For TTATTTGTGGATTTTGAGCATC, the sensor-assay potency score (higher = more potent) was -0.871.

These sequences were tested against SNAPC2 in the same assay as above. Conditions: shRNA.
TAGATCTTCTCAAAGTCCACAG gave a sensor-assay potency score (higher = more potent) of -0.173. TTATCTTCTCAGCCAGATCCGT was tested, and the sensor-assay potency score (higher = more potent) was -0.528. For TCAGCTGCTGAGAGCTCGGGGC, the sensor-assay potency score (higher = more potent) was -1.02. Work on TTCTCAGCCAGATCCGTCCAGA yielded a sensor-assay potency score (higher = more potent) of -0.94. TATCTTCTCAGCCAGATCCGTC gave a sensor-assay potency score (higher = more potent) of -0.959. Work on TGTAGATCTTCTCAAAGTCCAC yielded a sensor-assay potency score (higher = more potent) of -0.752. TTCAGTGGAGGGACCAGCCGAC showed a sensor-assay potency score (higher = more potent) of -0.383. Work on AAGTACTTGTAGATCTTCTCAA yielded a sensor-assay potency score (higher = more potent) of 0.257. TCAGGGGACAGATCCCAGCTGC showed a sensor-assay potency score (higher = more potent) of -0.373. In the case of TTTCAGTTCGCTGTGCTCGGCC, the sensor-assay potency score (higher = more potent) is reported as -0.483. AAGTGACATGAGCAGGTCGAGG showed a sensor-assay potency score (higher = more potent) of -1.64. Work on AGTACTTGTAGATCTTCTCAAA yielded a sensor-assay potency score (higher = more potent) of -1.85.

What follows are sequences tested against SNCG in the same assay as above. Conditions: shRNA.
Work on TGGTCTTTTCCACCGCACCCAC yielded a sensor-assay potency score (higher = more potent) of -1.77. With ACAACATTCTCCTTGGTCTTGG the sensor-assay potency score (higher = more potent) was -0.611. In the case of TACAACATTCTCCTTGGTCTTG, the sensor-assay potency score (higher = more potent) is reported as -0.826. TTTGGATGCCACACCCTCCTGT gave a sensor-assay potency score (higher = more potent) of -0.0802. TTCTCCTTGGTCTTGGCTCCCA showed a sensor-assay potency score (higher = more potent) of -0.654.
